Measured values taken from PubChem BioAssay (NCATS).
Records with an inconclusive call do not appear. Calls of active or inactive are those of the source. Calls follow the shape of the dose curve; as a rule, active = well fitted curve in the direction sought with a large enough effect; inconclusive = small, poorly fitted or top-dose-only effect, or another doubt; inactive = no such curve, though single readings can be large; an effect the other way counts as inactive or inconclusive.

Key:
[1] = target: ATP-dependent 6-phosphofructokinase (Trypanosoma brucei brucei) (UniProt O15648); assay: qHTS Assay to Find Inhibitors of T. brucei phosphofructokinase: hit validation (AID 492961);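 also: luminescence reports ADP formed as PFK phosphorylates fructose-6-phosphate with ATP; % is scaled to controls: 0 for no effect and ±100 for the full control effect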
Procedure, shortened: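 PFK 1.25 nM, F6P 0.5 mM, ATP 0.1 mM, MgCl2 5 mM, 0.1 M TEA pH 8.0, Tween20 0.01%, BSA 0.1%; 45 min RT. ADP-Glo two-step detection, luminescence. qHTS titration; curve fitting with curve-class categorization.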

[2] = qHTS profiling for inhibitors of Plasmodium falciparum proliferation (AID 504749);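 also: 0% = DMSO vehicle and full inhibition = artemisinin control; nearly all actives have a fitted effect of over 60% in size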; details: P. falciparum in erythrocytes, SYBR Green DNA, 72 h, at 28.7 µM (top of the series)
Procedure, shortened: (§1)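 Quantitative HTS: compounds pinned into medium, infected erythrocytes added (0.3% parasitemia, 2.5% hematocrit), 72 h culture at 37 C under 5% CO2. Saponin/Triton lysis with SYBR Green I, overnight RT, then fluorescence read.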

3D7 = assay: as above; details: P. falciparum in erythrocytes, SYBR Green DNA, 72 h; series mostly up to 28.7 µM
Procedure, shortened: as §1

7G8 = assay: as above; details: P. falciparum in erythrocytes, SYBR Green DNA, 72 h; series mostly up to 28.7 µM
Procedure, shortened: as §1

AS120 = assay: as above; details: P. falciparum in erythrocytes, SYBR Green DNA, 72 h; series mostly up to 28.7 µM
Procedure, shortened: as §1

ATS189 = assay: as above; details: P. falciparum in erythrocytes, SYBR Green DNA, 72 h; series mostly up to 28.7 µM
Procedure, shortened: as §1

CP185 = assay: as above; details: P. falciparum in erythrocytes, SYBR Green DNA, 72 h; series mostly up to 28.7 µM
Procedure, shortened: as §1

CP191 = assay: as above; details: P. falciparum in erythrocytes, SYBR Green DNA, 72 h; series mostly up to 28.7 µM
Procedure, shortened: as §1

CP192 = assay: as above; details: P. falciparum in erythrocytes, SYBR Green DNA, 72 h; series mostly up to 28.7 µM
Procedure, shortened: as §1

CP194 = assay: as above; details: P. falciparum in erythrocytes, SYBR Green DNA, 72 h; series mostly up to 28.7 µM
Procedure, shortened: as §1

CP201 = assay: as above; details: P. falciparum in erythrocytes, SYBR Green DNA, 72 h; series mostly up to 28.7 µM
Procedure, shortened: as §1

CP203 = assay: as above; details: P. falciparum in erythrocytes, SYBR Green DNA, 72 h; series mostly up to 28.7 µM
Procedure, shortened: as §1

CP247 = assay: as above; details: P. falciparum in erythrocytes, SYBR Green DNA, 72 h; series mostly up to 28.7 µM
Procedure, shortened: as §1

CP286 = assay: as above; details: P. falciparum in erythrocytes, SYBR Green DNA, 72 h; series mostly up to 28.7 µM
Procedure, shortened: as §1

CP291 = assay: as above; details: P. falciparum in erythrocytes, SYBR Green DNA, 72 h; series mostly up to 28.7 µM
Procedure, shortened: as §1

P94_40 = assay: as above; details: P. falciparum in erythrocytes, SYBR Green DNA, 72 h; series mostly up to 28.7 µM
Procedure, shortened: as §1

PC49 = assay: as above; details: P. falciparum in erythrocytes, SYBR Green DNA, 72 h; series mostly up to 28.7 µM
Procedure, shortened: as §1

TAB109 = assay: as above; details: P. falciparum in erythrocytes, SYBR Green DNA, 72 h; series mostly up to 28.7 µM
Procedure, shortened: as §1

TAB113 = assay: as above; details: P. falciparum in erythrocytes, SYBR Green DNA, 72 h; series mostly up to 28.7 µM
Procedure, shortened: as §1

Sequence of ATP-dependent 6-phosphofructokinase (Trypanosoma brucei brucei) (O15648 whole entry, looked up): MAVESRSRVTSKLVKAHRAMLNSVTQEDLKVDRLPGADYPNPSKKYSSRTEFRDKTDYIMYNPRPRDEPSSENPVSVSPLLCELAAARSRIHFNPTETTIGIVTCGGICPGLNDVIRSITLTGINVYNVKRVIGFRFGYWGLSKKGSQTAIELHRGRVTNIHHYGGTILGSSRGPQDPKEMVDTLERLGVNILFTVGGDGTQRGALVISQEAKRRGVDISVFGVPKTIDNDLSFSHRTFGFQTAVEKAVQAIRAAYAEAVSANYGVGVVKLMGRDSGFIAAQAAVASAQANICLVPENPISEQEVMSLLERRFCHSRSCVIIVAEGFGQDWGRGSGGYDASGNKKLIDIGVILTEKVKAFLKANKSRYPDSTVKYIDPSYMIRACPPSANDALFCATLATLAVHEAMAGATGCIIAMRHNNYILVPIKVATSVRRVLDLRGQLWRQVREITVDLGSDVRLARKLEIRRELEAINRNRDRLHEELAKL

O=c1[nH]c(=O)n(C2C[C@H](O)[C@@H](CO)O2)cc1C(F)(F)F (stereo not given in full)
inactive: Potency [1] | activity, negative = inhibition ([2]; parasite line A) -3.45% | activity, negative = inhibition ([2]; parasite line B) -4.14% | Potency (3D7) | Potency (7G8) | Potency (AS120) | Potency (ATS189) | Potency (CP185) | Potency (CP191) | Potency (CP192) | Potency (CP194) | Potency (CP201) | Potency (CP203) | Potency (CP247) | Potency (CP286) | Potency (CP291) | Potency (P94_40) | Potency (PC49) | Potency (TAB109) | Potency (TAB113)

Cc1cnc(C(=O)O)cn1
inactive: Potency [1] | activity, negative = inhibition ([2]; parasite line A) 9.61% | activity, negative = inhibition ([2]; parasite line B) 7.1% | Potency (3D7) | Potency (7G8) | Potency (AS120) | Potency (ATS189) | Potency (CP185) | Potency (CP191) | Potency (CP192) | Potency (CP194) | Potency (CP201) | Potency (CP203) | Potency (CP247) | Potency (CP286) | Potency (CP291) | Potency (P94_40) | Potency (PC49) | Potency (TAB109) | Potency (TAB113)

O=c1ccn(C2OC(COP(=O)(O)OC3C(CO)OC(n4ccc(=O)[nH]c4=O)C3O)C(O)C2O)c(=O)[nH]1 (stereo not given)
inactive: Potency [1] | activity, negative = inhibition ([2]; parasite line A) 0.515% | activity, negative = inhibition ([2]; parasite line B) 10.1% | Potency (3D7) | Potency (7G8) | Potency (AS120) | Potency (ATS189) | Potency (CP185) | Potency (CP191) | Potency (CP192) | Potency (CP194) | Potency (CP201) | Potency (CP203) | Potency (CP247) | Potency (CP286) | Potency (CP291) | Potency (P94_40) | Potency (PC49) | Potency (TAB109) | Potency (TAB113)

Cc1cn([C@H]2CC(F)[C@@H](CO)O2)c(=O)[nH]c1=O (stereo not given in full)
inactive: Potency [1] | activity, negative = inhibition ([2]; parasite line A) 6.21% | activity, negative = inhibition ([2]; parasite line B) 4.03% | Potency (3D7) | Potency (7G8) | Potency (AS120) | Potency (ATS189) | Potency (CP185) | Potency (CP191) | Potency (CP192) | Potency (CP194) | Potency (CP201) | Potency (CP203) | Potency (CP247) | Potency (CP286) | Potency (CP291) | Potency (P94_40) | Potency (PC49) | Potency (TAB109) | Potency (TAB113)

CO/N=C(/C(=O)N[C@@H]1C(=O)N2C(C(=O)O)=C(C[n+]3ccc(N)n3CCO)CS[C@H]12)c1csc(N)n1
inactive: Potency [1] | activity, negative = inhibition ([2]; parasite line A) 0.303% | activity, negative = inhibition ([2]; parasite line B) 9.51% | Potency (3D7) | Potency (7G8) | Potency (AS120) | Potency (ATS189) | Potency (CP185) | Potency (CP191) | Potency (CP192) | Potency (CP194) | Potency (CP201) | Potency (CP203) | Potency (CP247) | Potency (CP286) | Potency (CP291) | Potency (P94_40) | Potency (PC49) | Potency (TAB109) | Potency (TAB113)

CCN(CC)C(=O)Nc1ccc(OC[C@H](O)CNC(C)(C)C)c(C(C)=O)c1
inactive: Potency [1] | activity, negative = inhibition ([2]; parasite line A) 5.16% | activity, negative = inhibition ([2]; parasite line B) -3.7% | Potency (3D7) | Potency (7G8) | Potency (AS120) | Potency (ATS189) | Potency (CP185) | Potency (CP191) | Potency (CP192) | Potency (CP194) | Potency (CP201) | Potency (CP203) | Potency (CP247) | Potency (CP286) | Potency (CP291) | Potency (P94_40) | Potency (PC49) | Potency (TAB109) | Potency (TAB113)

CCCCC/C(C=O)=C/c1ccccc1
inactive: Potency [1] | activity, negative = inhibition ([2]; parasite line A) -0.781% | activity, negative = inhibition ([2]; parasite line B) -10.8% | Potency (3D7) | Potency (7G8) | Potency (AS120) | Potency (ATS189) | Potency (CP185) | Potency (CP191) | Potency (CP192) | Potency (CP194) | Potency (CP201) | Potency (CP203) | Potency (CP247) | Potency (CP286) | Potency (CP291) | Potency (P94_40) | Potency (PC49) | Potency (TAB109) | Potency (TAB113)

COC(c1ccccc1)(c1ccccc1)C(Oc1nc(C)cc(C)n1)C(=O)O (stereo not given)
inactive: Potency [1] | activity, negative = inhibition ([2]; parasite line A) 2.94% | activity, negative = inhibition ([2]; parasite line B) 8.39% | Potency (3D7) | Potency (7G8) | Potency (AS120) | Potency (ATS189) | Potency (CP185) | Potency (CP191) | Potency (CP192) | Potency (CP194) | Potency (CP201) | Potency (CP203) | Potency (CP247) | Potency (CP286) | Potency (CP291) | Potency (P94_40) | Potency (PC49) | Potency (TAB109) | Potency (TAB113)
